This is a sample that favours compounds with a hit; in the whole collection about 1.2% have one here.
RGS16-Gao: modulators of RGS16 binding to Galphao, primary screen, biochemical, human proteins, multiplexed bead flow cytometry; bead-based flow cytometry RGS16-Galphao binding, fluorescence; actives lie on both sides; binding response (% of control), % at 10 µM; 220,000 tested, 0.38% active;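 further: Galphao activated by GDP with aluminum fluoride before binding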
RGS8-Gao reg: RGS8-Galphao binding modulators, primary screen, biochemical, multiplexed bead flow cytometry; actives lie on both sides; response (percent of control binding), % at 10 µM; 220,000 tested, 0.34% active; AID 1423, 2008; in the data active means response below about 60% or above about 140%; inactive means in between;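 further: Galphao activated as the GDP aluminium fluoride complex binding bead-coupled RGS8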
Target sequence (P09471 whole entry, looked up): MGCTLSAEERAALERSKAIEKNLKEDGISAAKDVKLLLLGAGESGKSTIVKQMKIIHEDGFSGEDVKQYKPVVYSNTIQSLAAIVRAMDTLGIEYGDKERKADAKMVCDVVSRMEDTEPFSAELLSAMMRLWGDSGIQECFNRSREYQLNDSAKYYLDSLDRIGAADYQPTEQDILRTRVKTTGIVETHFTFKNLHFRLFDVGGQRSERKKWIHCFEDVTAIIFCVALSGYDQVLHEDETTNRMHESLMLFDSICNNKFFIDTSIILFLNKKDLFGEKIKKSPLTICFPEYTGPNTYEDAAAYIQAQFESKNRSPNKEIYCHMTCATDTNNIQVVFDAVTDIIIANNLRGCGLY
Avidin fluor: green autofluorescence of compounds with avidin beads – biophysical, 488/530 nm, flow cytometry, artefact control, profiling panel | compound fluorescence 488/530 nm; active compounds read high | fluorescence (KMESF) at 10 µM | 220,000 tested, 0.38% active | AID 1775, 2009; in the data active means fluorescence above about 47
GSH fluor: compound fluorescence on glutathione beads, profiling panel, artefact control, biophysical, 488/530 nm, flow cytometry; GSH beads flow cytometry, compound fluorescence 488/530 nm; active compounds read high; fluorescence (KMESF) at 10 µM; 190,000 tested, 0.25% active; in the data active means fluorescence above about 89;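 further: glutathione beads carrying GST-tagged Bcl family fusion proteins plus one bare bead set; values are compound well signal with DMSO vehicle wells as background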
RGS7-Gao reg: RGS7-Galphao binding modulators, primary screen, biochemical, multiplexed bead flow cytometry; actives lie on both sides; binding response (% of control), % at 10 µM; 220,000 tested, 0.35% active; AID 1439, 2008; in the data active means binding response below about 49% or above about 150%; inconclusive means no clear call, values can overlap the other calls; inactive means in between;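 further: fluorescent Galphao held in activated GDP-AlF4 state binding bead-coupled RGS7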
RGS4-Gao reg: modulators of RGS4 binding to Galphao, primary screen, biochemical, multiplexed bead flow cytometry; Guanine nucleotide-binding protein G(o) subunit alpha (Homo sapiens), P09471; actives lie on both sides; binding response (% of control), % at 10 µM; 220,000 tested, 0.33% active; AID 1415, 2008; in the data active means binding response below about 49% or above about 150%; inactive means in between;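 further: fluorescent Galphao activated with aluminum fluoride binding bead-coupled RGS4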
RGS4-Gao HTS: modulators of RGS–Galpha-o binding, primary screen, biochemical, multiplexed beads, flow cytometry, RGS4/7/8/16/19 | RGS4–Galpha-o binding response, % at 10 µM | shares compounds with RGS16-Gao | 1,600 tested, 99% active | multiplexed bead flow cytometry;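 further: fluorescently labeled Galpha-o bound to GDP with aluminium fluoride binding biotinylated RGS beads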
Avidin counter: disruption of biotin probe capture by avidin, counter-screen for RGS protein interaction modulators, biochemical, flow cytometry, bead-based; shares compounds with RGS16-Gao; streptavidin beads, fluorescein-biotin binding; inhibition, % at 10 µM; 1,700 tested, under 10 active; AID 1783, 2009;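 active means inhibition above 50%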;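 further: median green fluorescence of gated singlet beads compared with DMSO control wells; 0% = DMSO wells and 100% = complete loss of bead fluorescence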
RGS8-Gao single: RGS8-Galphao binding modulators, confirmation, biochemical, multiplexed bead flow cytometry, single concentration; shares compounds with RGS16-Gao; bead-based flow cytometry RGS8-Galphao binding, fluorescence; actives lie on both sides; binding response (% of control), % at 10 µM; 1,700 tested, 3% active; AID 1836, 2009; in the data active means binding response below about 72% or above about 130%; inactive means in between;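 further: Galphao activated as GDP AlF4 complex before binding bead RGS8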
RGS7-Gao single: RGS7-Galphao binding modulators, confirmation, biochemical, multiplexed bead flow cytometry, single concentration; 1,700 tested, 7.8% active; bead-based flow cytometry RGS7-Galphao binding; actives lie on both sides; shares compounds with RGS16-Gao; response (percent of control binding), % at 10 µM; AID 1837, 2009; in the data active means response below about 75% or above about 130%; inactive means in between;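 further: fluorescent Galphao activated with GDP and aluminum fluoride binding bead-coupled RGS7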
RGS16-Gao single: modulators of RGS16-Galphao protein binding, confirmation, biochemical, single concentration, multiplexed bead flow cytometry | shares compounds with RGS16-Gao | response (% of control binding), % at 10 µM | 1,700 tested, 4% active | bead-based flow cytometry; actives lie on both sides | AID 1838, 2009; in the data active means response below about 74% or above about 130%; inactive means in between;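 further: Galphao activated as the GDP aluminium fluoride complex binding bead-coupled RGS16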
RGS4-Gao confirm: modulators of RGS4-Galphao protein binding, confirmation, biochemical, single concentration, multiplexed bead flow cytometry; shares compounds with RGS16-Gao; actives lie on both sides; binding response (% of control), % at 10 µM; 1,700 tested, 4% active; in the data active means binding response below about 74% or above about 130%; inactive means in between
RGS19-Gao conf: regulators of RGS19-Galphao binding, confirmation, biochemical, single point, multiplexed bead flow cytometry; AID 1841, 2009; bead-based flow cytometry RGS19-Galphao binding; actives lie on both sides; shares compounds with RGS16-Gao; response (percent of control binding), % at 10 µM; 1,700 tested, 5% active; in the data active means response below about 50% or above about 160%; inactive means in between;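 further: 100% = no compound control and 0% = blank background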
Target sequence (P09471 whole entry, looked up): as above
Target sequence (P49795 whole entry, looked up): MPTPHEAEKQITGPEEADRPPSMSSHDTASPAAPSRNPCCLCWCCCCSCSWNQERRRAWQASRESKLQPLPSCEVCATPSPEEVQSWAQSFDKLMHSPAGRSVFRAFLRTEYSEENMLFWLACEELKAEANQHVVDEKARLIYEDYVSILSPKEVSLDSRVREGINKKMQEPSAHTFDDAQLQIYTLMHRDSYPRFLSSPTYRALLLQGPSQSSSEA
Starred values were filed as active, the others as inactive; i = inactive; ? = inconclusive; . = not tested or not shown; [ ] = remark or other dose. Unless noted, how the calls were made is not given here.

SMILES | RGS16-Gao | RGS8-Gao reg | Avidin fluor | GSH fluor | RGS7-Gao reg | RGS4-Gao reg | RGS4-Gao HTS | Avidin counter | RGS8-Gao single | RGS7-Gao single | RGS16-Gao single | RGS4-Gao confirm | RGS19-Gao conf
Cn1c(NC(=O)c2ccc(S(=O)(=O)N3CCOCC3)cc2)cc(=O)n(C)c1=O | 106 | 101 | 11 | 11 | 102 | 103 | . | . | . | . | . | . | .
Cc1cc2cc(C)c3nnc(SCC(=O)N4CCCc5ccccc54)n3c2cc1C | 87 | 85 | 12 | 31 | 87 | 86 | . | . | . | . | . | . | .
COc1ccc(S(=O)(=O)N2CCOCC2)cc1NC(=O)CCc1c[nH]c2ccccc12 | 98 | 99 | 10 | 16 | ? | 99 | . | . | . | . | . | . | .
CC(=O)Nc1ccc(OC(=O)c2cc3cc(Br)ccc3oc2=O)cc1 | 101 | 103 | 12 | 9 | 96 | 102 | . | . | . | . | . | . | .
COCC(C)N=C1NN=C(c2cc(C)n(Cc3ccccc3Cl)c2C)CS1 (stereo unspecified) | 103 | 102 | 11 | 15 | ? | 104 | . | . | . | . | . | . | .
O=C(Cc1ccccc1)Nn1c(O)c(/C=C2\C=Nc3ccccc32)sc1=S | 262*[activator] | 137 | 5 | 12 | 100 | 99 | 99* | 0 | 100 | 103 | 101 | 103 | 98
O=C(c1cnccn1)N(Cc1cccs1)C1(C(=O)NC2CCCCC2)CCCCC1 | 246*[activator] | 135 | 12 | 18 | 108 | 115 | 115* | 2 | 98 | 67* | 91 | 76 | 79
COc1cccc(C2=NOC(C(=O)Nc3c(C)n(C)n(-c4ccccc4)c3=O)C2)c1 (stereo unspecified) | 101 | 102 | 5 | . | ? | 102 | . | . | . | . | . | . | .
CCCN1CNC(=S)N(c2ccccc2OC)C1 | 47 | 98 | 9 | 16 | 104 | 100 | . | . | . | . | . | . | .
Cc1cc(C)n(-c2ccc(S(=O)(=O)N3CCOCC3)cc2[N+](=O)[O-])n1 | 97 | 99 | 5 | . | ? | 97 | . | . | . | . | . | . | .
COc1ccc(CC(=O)N2CCCc3ccccc32)cc1OC | 85 | 96 | 10 | 34 | 101 | 100 | . | . | . | . | . | . | .
O=C(NCCc1c[nH]c2ccccc12)c1c(Cl)nc2sccn12 | 2.2* | 17* | -1 | 21 | 19* | 30* | . | -1 | 114 | 125 | 109 | 110 | 103
COc1ccc(NC(=S)N2CCN(C(c3ccccc3)c3ccccc3)CC2)cc1OC | 185*[activator] | 130 | 4 | 11 | 107 | 105 | 105* | -4 | 102 | 102 | 102 | 100 | 102
COC(=O)CCC(=O)Nc1sc(C)c(C)c1C(N)=O | . | . | . | 44 | . | . | . | 0 | 82 | 73* | 70* | 69* | 44*
Cc1cc2cc(CCNC(=O)c3cccc([N+](=O)[O-])c3)c(=O)[nH]c2cc1C | 37 | 61 | 0 | 10 | 37* | 35* | . | 0 | 100 | 100 | 100 | 99 | 104
CC(=O)NN1C(=O)c2ccccc2NC1c1ccccn1 (stereo unspecified) | 22* | 85 | 7 | 14 | 94 | 97 | 97* | 2 | 104 | 103 | 101 | 105 | 108
CCCOC(=S)NC(=O)c1sc2ccccc2c1Cl | . | . | . | 17 | . | . | . | 0 | 103 | 105 | 103 | 105 | 99
CCN=c1scc(C)n1/N=C/c1ccc(O)c(O)c1O | 55 | 59* | 4 | 26 | 65 | 80 | 80* | 1 | 67* | 64* | 64* | 78 | 47*
Nc1cnc(Nc2ccc(Br)cc2)nc1N | 99 | 98 | 7 | . | ? | 95 | . | . | . | . | . | . | .
CC(=O)Oc1ccc2c(=O)c(Oc3ccccc3)c(C)oc2c1OC(C)=O | -3 | 54* | 3 | 21 | 43* | 49* | . | -1 | 96 | 94 | 94 | 95 | 93
COc1ccccc1/C=N/NC(=O)c1ccc(-c2ccccc2)cc1 | 191*[activator] | 123 | 17 | 13 | 114 | 117 | 117* | 2 | 95 | 61* | 77 | 76 | 61
Cc1cc(C)nc(NNC(=O)NC2CCCCC2)n1 | -20* | 2.4* | -2 | 14 | -8.8* | -11* | . | 0 | 113 | 119 | 119 | 112 | 107
CC1CN(Cc2ccccc2)c2ccccc2NC1=S (stereo unspecified) | 101 | 100 | 5 | 11 | 99 | 101 | . | . | . | . | . | . | .
O=C(NCc1ccco1)c1ccc2snnc2c1 | 102 | 100 | 187* | 30 | 188*[activator] | 114 | 114* | -2 | 102 | 107 | 101 | 99 | 93
O=C(Cc1noc2ccccc12)Nc1ccc2ccccc2c1 | 25* | 70 | 4 | 22 | 89 | 91 | 91* | 0 | 94 | 88 | 89 | 91 | 99
CCc1nc(SCc2ccccn2)[nH]c(=O)c1C | 104 | 102 | 12 | 11 | 104 | 104 | . | . | . | . | . | . | .
COc1cccc(-n2c(=O)n(Cc3ccccc3)c(=O)c3[nH]cnc32)c1C | 96 | 99 | 5 | . | ? | 97 | . | . | . | . | . | . | .
